Test results reported in PubChem BioAssay (Tox21).
“And” between values parts separate entries of the source, which are not always exact repeats. Equal entries are not always repeated. Results filed as inconclusive are left out. A call without a number means that no potency is given here. More than one record can exist for a structure, and the calls need not agree. The source made the active and inactive calls. Unless noted, calls come from the whole dose curve.

Tested on: not listed separately
Experiment: qHTS assay to identify small molecule antagonists of the sonic hedgehog signaling (Shh) pathway (AID 1259369); note: nearly all actives have a fitted effect of over 45% in size; note: potency is the fitted concentration of half-maximal effect
Conditions: NIH/3T3 Gli1-Luc reporter, Shh antagonist, luminescence 24 h; series mostly up to 92.4 µM
Procedure, shortened: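 3T3Gli1-Luc, conditioned-medium-stimulated, 24hr cpd, 37C/5% CO2; Gli1-driven firefly Luc luminescence after 30min RT with luciferase reagent. Cells plated 4hr before cpd.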

Row | Structure (SMILES) | Potency
1 | CC(C)(C)C(=O)Cl | inactive
2 | O=C1C2CC=CCC2C(=O)N1SC(Cl)(Cl)Cl (stereo not given) | inactive and 2.69 µM (active)
3 | O=C(Cl)C(Cl)Cl | inactive
4 | C/C=C/CC#N | inactive
5 | S=C=S | inactive
6 | O=C1CC(=O)NC(=O)N1 | inactive
7 | CCN(CCO)CCO | inactive
8 | ClC1=C(Cl)C2(Cl)C(CBr)CC1(Cl)C2(Cl)Cl (stereo not given) | inactive
9 | CCOC(=O)c1ncn2c1CN(C)C(=O)c1c(I)cccc1-2 | inactive
10 | COc1ccccc1OC | inactive
11 | c1cncc([C@@H]2CCCCN2)c1 | inactive
12 | CCOP(=S)(OCC)Oc1ccc(Cl)cc1Cl | inactive
13 | CC(Cc1ccccc1)NCCn1cnc2c1c(=O)n(C)c(=O)n2C (stereo not given) | inactive
14 | CC(C)(O)C(Cl)(Cl)Cl | inactive
15 | O=C(Cl)CCl | inactive
16 | C=C1C[C@@H]2[C@H](CC[C@]3(C)C(=O)CC[C@@H]23)[C@@]2(C)C=CC(=O)C=C12 | 6.68 µM (active)
17 | N#CN | inactive
18 | CCN(CCO)CCn1c(Cc2ccccc2)nc2c1c(=O)n(C)c(=O)n2C | inactive

Row | Structure (SMILES) | Potency
19 | CC[C@H](N)c1ccccc1 | inactive
20 | C=CC1(C)OC(=O)N(c2cc(Cl)cc(Cl)c2)C1=O (stereo not given) | 21.6 µM (active) and inactive
21 | CN=CNc1ccc(C)cc1C | inactive
22 | O=C(Cl)C(Cl)(Cl)Cl | inactive
23 | CCOC(=O)C(Cl)Cc1cc(-n2nc(C)n(C(F)F)c2=O)c(F)cc1Cl (stereo not given) | inactive
24 | Cc1cc(OC(=O)N(C)C)nn1C(=O)N(C)C | inactive
25 | O=C(O)c1c(Cl)ccc2cc(Cl)cnc12 | inactive
26 | COP(=O)(OC)O/C(C)=C/C(=O)N(C)C | inactive
27 | Cn1c(CCCC(=O)O)nc2cc(N(CCCl)CCCl)ccc21 | inactive
28 | CS(=O)(=O)Cl | inactive
29 | CCC(C(N)=O)N1CCCC1=O (stereo not given) | inactive
30 | CN(CCO)CCO | inactive
31 | NCCOS(=O)(=O)O | inactive
32 | C=CCCC#N | inactive
33 | O=C(NC(O)C(Cl)(Cl)Cl)NC(O)C(Cl)(Cl)Cl (stereo not given) | inactive
34 | COc1cccc(C=O)c1 | inactive
35 | CCC(C)C(C)(COC(N)=O)COC(N)=O (stereo not given) | inactive

Target: Estrogen receptor beta (Homo sapiens) (UniProt Q92731)
Experiment: qHTS assay to identify small molecule agonists of the estrogen receptor beta (ER-beta) signaling pathway (AID 1259377; active = well fitted activation curve with a large enough effect in the signal ratio in the repeat runs, not every such curve was filed as active; the % refers to the signal ratio; note: potency is the fitted concentration of half-maximal effect)
Conditions: ER-beta-UAS-bla HEK293T, beta-lactamase FRET ratio, 16 h; series mostly up to 92.4 µM
Procedure, shortened: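 qHTS in ER-beta-UAS-bla HEK293T cells: 6 hr settling, then 16 hr compound at 37C, then LiveBLAzer substrate 2 h at RT before fluorescence reading.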

Sequence of Estrogen receptor beta (Homo sapiens) (Q92731 whole entry, looked up): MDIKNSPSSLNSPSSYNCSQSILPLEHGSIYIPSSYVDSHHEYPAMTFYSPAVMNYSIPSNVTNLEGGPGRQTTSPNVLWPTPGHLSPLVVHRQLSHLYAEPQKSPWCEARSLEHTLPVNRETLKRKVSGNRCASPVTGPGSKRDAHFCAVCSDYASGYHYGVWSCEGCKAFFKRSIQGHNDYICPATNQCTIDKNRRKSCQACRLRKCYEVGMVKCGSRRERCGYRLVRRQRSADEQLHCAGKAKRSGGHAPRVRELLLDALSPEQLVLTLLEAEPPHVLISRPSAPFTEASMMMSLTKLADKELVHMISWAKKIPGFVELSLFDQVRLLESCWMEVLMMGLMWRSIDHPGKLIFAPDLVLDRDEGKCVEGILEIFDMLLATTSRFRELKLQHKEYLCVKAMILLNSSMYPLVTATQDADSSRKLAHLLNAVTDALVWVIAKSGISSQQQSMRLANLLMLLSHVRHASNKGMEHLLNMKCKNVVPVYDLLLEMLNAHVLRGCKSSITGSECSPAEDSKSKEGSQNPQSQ

Row | Structure (SMILES) | Potency
36 | CC(C)(C)C(=O)Cl | inactive
37 | O=C1C2CC=CCC2C(=O)N1SC(Cl)(Cl)Cl (stereo not given) | 8.6 µM (active)
38 | O=C(Cl)C(Cl)Cl | inactive
39 | C/C=C/CC#N | inactive
40 | S=C=S | inactive
41 | O=C1CC(=O)NC(=O)N1 | inactive
42 | CCN(CCO)CCO | inactive
43 | ClC1=C(Cl)C2(Cl)C(CBr)CC1(Cl)C2(Cl)Cl (stereo not given) | inactive
44 | CCOC(=O)c1ncn2c1CN(C)C(=O)c1c(I)cccc1-2 | inactive
45 | COc1ccccc1OC | inactive
46 | c1cncc([C@@H]2CCCCN2)c1 | inactive
47 | CCOP(=S)(OCC)Oc1ccc(Cl)cc1Cl | inactive
48 | CC(Cc1ccccc1)NCCn1cnc2c1c(=O)n(C)c(=O)n2C (stereo not given) | inactive
49 | CC(C)(O)C(Cl)(Cl)Cl | inactive
50 | O=C(Cl)CCl | inactive
51 | C=C1C[C@@H]2[C@H](CC[C@]3(C)C(=O)CC[C@@H]23)[C@@]2(C)C=CC(=O)C=C12 | inactive
52 | N#CN | inactive
53 | CCN(CCO)CCn1c(Cc2ccccc2)nc2c1c(=O)n(C)c(=O)n2C | inactive

Row | Structure (SMILES) | Potency
54 | CC[C@H](N)c1ccccc1 | inactive
55 | C=CC1(C)OC(=O)N(c2cc(Cl)cc(Cl)c2)C1=O (stereo not given) | inactive
56 | CN=CNc1ccc(C)cc1C | inactive
57 | O=C(Cl)C(Cl)(Cl)Cl | inactive
58 | CCOC(=O)C(Cl)Cc1cc(-n2nc(C)n(C(F)F)c2=O)c(F)cc1Cl (stereo not given) | inactive
59 | Cc1cc(OC(=O)N(C)C)nn1C(=O)N(C)C | inactive
60 | O=C(O)c1c(Cl)ccc2cc(Cl)cnc12 | inactive
61 | COP(=O)(OC)O/C(C)=C/C(=O)N(C)C | inactive
62 | Cn1c(CCCC(=O)O)nc2cc(N(CCCl)CCCl)ccc21 | inactive
63 | CS(=O)(=O)Cl | inactive
64 | CCC(C(N)=O)N1CCCC1=O (stereo not given) | inactive
65 | CN(CCO)CCO | inactive
66 | NCCOS(=O)(=O)O | inactive
67 | C=CCCC#N | inactive
68 | O=C(NC(O)C(Cl)(Cl)Cl)NC(O)C(Cl)(Cl)Cl (stereo not given) | inactive
69 | COc1cccc(C=O)c1 | inactive
70 | CCC(C)C(C)(COC(N)=O)COC(N)=O (stereo not given) | inactive

Target: Estrogen receptor beta (Homo sapiens) (UniProt Q92731)
Experiment: qHTS assay to identify small molecule antagonists of the estrogen receptor beta (ER-beta) signaling pathway (AID 1259378; active = well fitted inhibition curve with a large enough effect in the signal ratio in the repeat runs, not every such curve was filed as active; the % refers to the signal ratio)
Conditions: ER-beta-UAS-bla HEK293T, beta-lactamase FRET ratio, 16 h; series mostly up to 92.4 µM
Procedure, shortened: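 ER-beta-UAS-bla HEK293T (GripTite) cells in 2% charcoal-stripped FBS medium were preincubated 6 hr at 37C, dosed with compound, then stimulated with 1 nM E2 (final) for 16 hr; beta-lactamase reporter read by B/G FRET fluorescence after 2 hr substrate loading.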

Row | Structure (SMILES) | outcome
71 | CC(C)(C)C(=O)Cl | inactive
72 | O=C1C2CC=CCC2C(=O)N1SC(Cl)(Cl)Cl (stereo not given) | inactive
73 | O=C(Cl)C(Cl)Cl | inactive
74 | C/C=C/CC#N | inactive
75 | S=C=S | inactive
76 | O=C1CC(=O)NC(=O)N1 | inactive
77 | CCN(CCO)CCO | inactive
78 | ClC1=C(Cl)C2(Cl)C(CBr)CC1(Cl)C2(Cl)Cl (stereo not given) | inactive
79 | CCOC(=O)c1ncn2c1CN(C)C(=O)c1c(I)cccc1-2 | inactive
80 | COc1ccccc1OC | inactive
81 | c1cncc([C@@H]2CCCCN2)c1 | inactive
82 | CCOP(=S)(OCC)Oc1ccc(Cl)cc1Cl | inactive
83 | CC(Cc1ccccc1)NCCn1cnc2c1c(=O)n(C)c(=O)n2C (stereo not given) | inactive
84 | CC(C)(O)C(Cl)(Cl)Cl | inactive
85 | O=C(Cl)CCl | inactive
86 | C=C1C[C@@H]2[C@H](CC[C@]3(C)C(=O)CC[C@@H]23)[C@@]2(C)C=CC(=O)C=C12 | inactive
87 | N#CN | inactive
88 | CCN(CCO)CCn1c(Cc2ccccc2)nc2c1c(=O)n(C)c(=O)n2C | inactive

Row | Structure (SMILES) | outcome
89 | CC[C@H](N)c1ccccc1 | inactive
90 | C=CC1(C)OC(=O)N(c2cc(Cl)cc(Cl)c2)C1=O (stereo not given) | inactive
91 | CN=CNc1ccc(C)cc1C | inactive
92 | O=C(Cl)C(Cl)(Cl)Cl | inactive
93 | CCOC(=O)C(Cl)Cc1cc(-n2nc(C)n(C(F)F)c2=O)c(F)cc1Cl (stereo not given) | inactive
94 | Cc1cc(OC(=O)N(C)C)nn1C(=O)N(C)C | inactive
95 | O=C(O)c1c(Cl)ccc2cc(Cl)cnc12 | inactive
96 | COP(=O)(OC)O/C(C)=C/C(=O)N(C)C | inactive
97 | Cn1c(CCCC(=O)O)nc2cc(N(CCCl)CCCl)ccc21 | inactive
98 | CS(=O)(=O)Cl | inactive
99 | CCC(C(N)=O)N1CCCC1=O (stereo not given) | inactive
100 | CN(CCO)CCO | inactive
101 | NCCOS(=O)(=O)O | inactive
102 | C=CCCC#N | inactive
103 | O=C(NC(O)C(Cl)(Cl)Cl)NC(O)C(Cl)(Cl)Cl (stereo not given) | inactive
104 | COc1cccc(C=O)c1 | inactive
105 | CCC(C)C(C)(COC(N)=O)COC(N)=O (stereo not given) | inactive
